# Laboratory results taken from PubChem BioAssay (Tox21).
# Inconclusive results are not listed. The source made the active and inactive calls. Calls come from the whole dose curve; as a rule, active = well fitted cell-killing curve with a large enough effect in the repeat runs; inconclusive = weak or mixed curves, or effect the other way; inactive = flat fitted curve, though single readings scatter.
# Assay: qHTS assay to identify small molecule agonists of the estrogen receptor beta (ER-beta) signaling pathway - cell viability counter screen (AID 1259380); note: nearly all actives have a fitted effect of over 30% in size
# Details: ER-beta-bla HEK293T viability, CellTiter-Glo luminescence, 16 h; series mostly up to 92.4 µM; activity change, negative = cytotoxicity: at the top concentration
# From the text: National Center for Advancing Translational Sciences [NCATS]
# NIH Chemical Genomics Center [NCGC]
# U.S. Environmental Protection Agency [EPA]
# National Institutes of Environmental Health Sciences [NIEHS]
# National Toxicology Program [NTP]
# U.S. Food and Drug Administration [FDA]
# Estrogen receptor (ER), a nuclear hormone receptor, plays an important role in development, metabolic homeostasis and reproduction. Two subtypes of ER, ER-alpha and ER-beta, have similar expression patterns with some uniqueness in both types. Endocrine disrupting chemicals (EDCs) and their interactions with steroid hormone receptors like ER causes disruption of normal endocrine function. To identify the compounds that activate ER signaling, an ER beta-UAS-bla GripTite cell line (Life Technologies, Madison, WI, USA) containing a beta-lactamase reporter gene under the control of an UAS response element was used to screen Tox21 10K compound library. The cytotoxicity of the Tox21 compound library against the ER-beta-bla cell line was tested in parallel by measuring the cell viability using CellTiter-Glo assay in the same wells.
# Tox21 Assay Protocol Summary:
# ER-beta-UAS-bla HEK293T cells were dispensed at 2,000 cells/5 uL of assay medium containing 2% charcoal stripped FBS per well into black wall/clear-bottom 1536-well plates using a Multidrop Combi (ThermoFisher Scientific, Waltham, MA) dispenser. After the assay plates were incubated at a 37C and 5% CO2 for 6 hr, 23 nL of compounds dissolved in DMSO, positive controls or DMSO only was transferred to the assay plate by a Pintool station (Kalypsys, San Diego, CA). The plates were incubated at 37C and 5% CO2 for 16 hr. Then 1 uL of LiveBLAzerTM B/G FRET substrate was added using a BioRAPTR FRD (Flying Reagent Dispenser, Aurora Discovery, San Diego, CA) and then the plates were incubated at room temperature for 2 hours, and fluorescence intensity was measured by an Envision plate reader (PerkinElmer, Shelton, CT). For cell viability readout that measures cytotoxicity, 4 uL/well of CellTiter-Glo reagent was added into the assay plates using a FRD. After 30 min incubation at room temperature, the luminescence intensity in the plates was measured using a ViewLux (PerkinElmer) plate reader.
# % is set by controls: 0 for no effect and ±100 for the full control effect; potency is the fitted concentration of half-maximal effect.
SMILES,Potency,"activity change, negative = cytotoxicity"
CCC(=O)c1ccc2c(c1)N(CCCN(C)C)c1ccccc1S2,29.8 µM (active),–
c1ccc(CN(CC2=NCCN2)c2ccccc2)cc1,–,-4.98% [at 42.5 µM] (inactive)
CC(C)=CCCC(C)CCOC=O (stereo not given),–,0.512% (inactive)
Cc1ccc([N+](=O)[O-])cc1Cl,–,8.49% (inactive)
COC(=O)c1ccc2cc(C(=O)OC)ccc2c1,–,0.723% [at 19 µM] (inactive)
CCCOc1ccc2c(c1)CC[C@@H]1[C@@H]2CC[C@]2(C)C(OC)CC[C@@H]12 (stereo not given in full),–,-7.28% [at 42.5 µM] (inactive)
CCCNC(C)C(=O)Nc1c(C)csc1C(=O)OC (stereo not given),–,1.52% [at 42.5 µM] (inactive)
CC(=O)O[C@H]1CC[C@@]2(C)C(=CC[C@@H]3[C@@H]2CC[C@]2(C)C(C(C)=O)=CC[C@@H]32)C1,–,9.58% [at 42.5 µM] (inactive)
CCOc1ccc(NC(N)=O)cc1,–,0.567% (inactive)
O=C(O[C@@H](C(=O)O)[C@@H](OC(=O)c1ccccc1)C(=O)O)c1ccccc1,–,6.04% (inactive)
Cc1cc(S(=O)(=O)O)c(N)cc1Cl,–,3.16% (inactive)
NNS(=O)(=O)c1ccc(Oc2ccc(S(=O)(=O)NN)cc2)cc1,–,2.9% (inactive)
COc1ccccc1OCC(O)COC(N)=O (stereo not given),–,0.837% [at 42.5 µM] (inactive)
OCc1ccccc1O,–,5.78% [at 42.5 µM] (inactive)
CC(=O)Oc1cc(C(C)C)c(OCCN(C)C)cc1C,–,1.52% [at 42.5 µM] (inactive)
Nc1ccc2ccccc2c1S(=O)(=O)O,–,-6.88% (inactive)
CCN(CC)CC1CCCCN1CC(=O)N1c2ccccc2C(=O)Nc2cccnc21 (stereo not given),–,0.852% [at 42.5 µM] (inactive)
Cc1ccccc1C(=O)Nc1ccc(C(=O)N2CCCC(O)c3cc(Cl)ccc32)c(C)c1 (stereo not given),23.7 µM (active),–
C=CCCCCCCCCO,–,-0.869% (inactive)
CC1=NN(c2cc(Cl)c(S(=O)(=O)O)cc2Cl)C(=O)C1N=Nc1ccc(S(=O)(=O)O)cc1 (stereo not given),–,0.429% (inactive)

SMILES,Potency,"activity change, negative = cytotoxicity"
O=C1CCCCCCCCCCC(=O)OCCO1,–,-3.82% (inactive)
CC1(C)S[C@@H]2[C@H](NC(=O)C(C(=O)O)c3ccccc3)C(=O)N2[C@H]1C(=O)O (stereo not given in full),–,9.34% [at 42.5 µM] (inactive)
CCC1(C)NC(=O)NC1=O (stereo not given),–,2.78% (inactive)
O=C(O)C(=O)Cc1c[nH]c2ccccc12,–,-14% (inactive)
Cc1onc(-c2ccccc2)c1C(=O)Cl,–,3.67% [at 42.5 µM] (inactive)
NS(=O)(=O)c1cc(-c2nn[nH]n2)c(NCc2cccs2)cc1Cl,–,0.237% [at 42.5 µM] (inactive)
COc1cc(C)ccc1C(C)C,–,0.379% (inactive)
C=CCCC=C,–,-3.13% (inactive)
Oc1ccccc1F,–,2.31% (inactive)
CCCCC(CC)COC(=O)COc1cc(Cl)c(Cl)cc1Cl (stereo not given),–,-0.776% (inactive)
CN1CCN(c2c(F)cc3c(=O)c(C(=O)O)cn(CCF)c3c2F)CC1,–,9% [at 42.5 µM] (inactive)
CCN(CCCc1ccccc1)CCCc1ccccc1,11.9 µM (active),–
CCCCCCCCOC(=O)CCCCCCCCC(=O)OCCCCCCCC,–,1.49% (inactive)
CC(C)C(=O)OCC(C)(C)C(O)C(C)C (stereo not given),–,8.44% (inactive)
CCC(=O)Nc1ccc(O)cc1,–,7.76% [at 42.5 µM] (inactive)
CCCCCCCCc1ccc(S(=O)(=O)O)cc1,19.2 µM (active),–
CCCCCCCOC(=O)CCC,–,0.0199% (inactive)
CCOC(=O)C(Br)c1ccccc1 (stereo not given),–,2.65% (inactive)
CCCNC(C)(C)COC(=O)c1ccccc1,–,9.14% [at 42.5 µM] (inactive)
CCCc1c2oc(C(=O)O)cc(=O)c2cc2c(=O)cc(C(=O)O)n(CC)c12,–,-0.263% [at 42.5 µM] (inactive)
